SMILES strings stand for the structures. Values joined by “and” are separate entries in the source; they are usually repeats but may differ in a detail not shown here. Identical values can stand only once. Inconclusive results are not listed. A call without a number means that no potency is given here. The source holds several records for some structures; these can differ, active in one and inactive in another. Active and inactive are the calls of the source. Unless noted, the call rests on the fitted dose curve; in most records, active means well fitted curve in the direction sought with a large enough effect in the repeat runs; inconclusive means weak or mixed curves; inactive means no such curve, though single readings can be large; an effect the other way counts as inactive or inconclusive.

Tested on in the first test: not listed separately
In words: qHTS assay to identify small molecule antagonists of the estrogen receptor alpha (ER-alpha) signaling pathway using the BG1 cell line in the presence of 0.1 nM 17-beta-estradiol - cell viability counter screen (AID 1259241). Further: nearly all actives have a fitted effect of over 40% in size. The note with it: VM7Luc4E2 (BG1) viability, CellTiter-Fluor protease, 22 h, 0.1 nM estradiol agonist added; series mostly up to 92.4 µM. In short, it runs like this: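 VM7Luc4E2, 4,000 cells/well, phenol red-free medium + 10% charcoal-stripped FBS; 24 hr plating; cpd + 0.1 nM E2 final, 22 hr 37C/5% CO2; CellTiter-Fluor 30 min, fluorescence.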
On the technique in general: In qHTS, concentration-response curves come from the screen itself.
As for `CN(C)CCC#N`, the outcome was inactive.

As to `CCCOC(=O)c1ccccc1C(=O)OCCC`, the result was inactive.

As for `CNC(=O)Oc1cccc2ccccc12`, the result was inactive.

As for `O=C(O)C1C(C(=O)O)C2(Cl)C(Cl)=C(Cl)C1(Cl)C2(Cl)Cl` (stereo unspecified), the outcome was inactive.

In the case of `c1ccc2c(c1)CCCC2`, the result was inactive.

Regarding `O=[N+]([O-])c1ccc(Cl)cc1`, the result was inactive.

As to `CC(C)(C)C(=O)CCl`, the outcome was inactive.

Turning to `Nc1nc(N)nc(NC2CC2)n1`, the result was inactive.

Turning to `CN(C)C(=O)C(c1ccccc1)c1ccccc1`, the result was inactive.

As to `C/C=C/c1ccc2c(c1)OCO2`, the outcome was inactive.

Turning to `COP(=S)(OC)SCN1C(=O)c2ccccc2C1=O`, the outcome was inactive.

Turning to `CC[N+](=O)[O-]`, the outcome was inactive.

Turning to `Sc1ccccc1`, the result was inactive.

With `CCSC(=O)N1CCCCCC1`, the result was inactive.

As for `Cl[C@H]1OCCO[C@@H]1Cl`, the result was inactive.

As to `C=CC(=O)OCC(CC)CCCC` (stereo unspecified), the result was inactive.

On to `O=[N+]([O-])c1cc([As](=O)(O)O)ccc1O`, for which the outcome was inactive.

With `CCOc1ccc(N)cc1`, the outcome was inactive.

For `Nc1ccc(N)cc1`, the result was inactive.

With `CCNc1nc(Cl)nc(NC(C)C)n1`, the outcome was inactive.

Turning to `C=CC#N`, the result was inactive.

In the case of `C=C(C)C(=O)OCC(CC)CCCC` (stereo unspecified), the result was inactive.

For the compound `Cc1cc(Cl)ccc1OC(C)C(=O)O` (stereo unspecified), the outcome was inactive.

Take `CCCCC(CC)C(=O)Cl` (stereo unspecified): the result was inactive.

As for `COc1cc(-c2ccc(N)c(OC)c2)ccc1N`, the result was inactive.

Consider `O=P1(NCCCl)OCCCN1CCCl` (stereo unspecified), for which the result was inactive.

For `O=C(O)C(Br)Br`, the result was inactive.

`Cc1cccc(C)c1NC(=O)CN1CCCC1=O`: the result was inactive.

On to `[N-]=[N+]=CC(=O)OC[C@H](N)C(=O)O`, for which the outcome was inactive.

Take `OCc1ccco1`: the result was inactive.

Tested on in another test: not listed separately
In words: qHTS assay to identify small molecule antagonists of the androgen receptor (AR) signaling pathway using the MDA cell line in the presence of 0.5 nM R1881 - cell viability counter screen (AID 1259242). Further: nearly all actives have a fitted effect of over 45% in size. The note with it: MDA-kb2 viability, CellTiter-Fluor protease fluorescence, 16 h; series mostly up to 92.4 µM. In short, it runs like this:
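Cytotoxicity toward MDA-kb2 cells is measured by CellTiter-Fluor live-cell protease fluorescence after 16 hr compound exposure at 37C in the presence of 0.5 nM R1881 stimulator.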
Take `CN(C)CCC#N`: the result was inactive.

With `CCCOC(=O)c1ccccc1C(=O)OCCC`, the outcome was inactive.

On to `CNC(=O)Oc1cccc2ccccc12`, for which the outcome was inactive.

With `O=C(O)C1C(C(=O)O)C2(Cl)C(Cl)=C(Cl)C1(Cl)C2(Cl)Cl` (stereo unspecified), the outcome was inactive.

For the compound `c1ccc2c(c1)CCCC2`, the result was inactive.

As to `O=[N+]([O-])c1ccc(Cl)cc1`, the outcome was inactive.

For `CC(C)(C)C(=O)CCl`, the result was inactive.

On to `Nc1nc(N)nc(NC2CC2)n1`, for which the outcome was inactive.

In the case of `CN(C)C(=O)C(c1ccccc1)c1ccccc1`, the outcome was inactive.

Turning to `C/C=C/c1ccc2c(c1)OCO2`, the outcome was inactive.

For the compound `COP(=S)(OC)SCN1C(=O)c2ccccc2C1=O`, the outcome was inactive.

For `CC[N+](=O)[O-]`, the outcome was inactive.

With `Sc1ccccc1`, the result was inactive.

Turning to `CCSC(=O)N1CCCCCC1`, the outcome was inactive.

On to `Cl[C@H]1OCCO[C@@H]1Cl`, for which the outcome was inactive.

Take `C=CC(=O)OCC(CC)CCCC` (stereo unspecified): the result was inactive.

As for `O=[N+]([O-])c1cc([As](=O)(O)O)ccc1O`, the outcome was inactive.

As to `CCOc1ccc(N)cc1`, the outcome was inactive.

Regarding `Nc1ccc(N)cc1`, the result was inactive.

Turning to `CCNc1nc(Cl)nc(NC(C)C)n1`, the outcome was inactive.

Turning to `C=CC#N`, the outcome was inactive.

In the case of `C=C(C)C(=O)OCC(CC)CCCC` (stereo unspecified), the outcome was inactive.

Regarding `Cc1cc(Cl)ccc1OC(C)C(=O)O` (stereo unspecified), the outcome was inactive.

Regarding `CCCCC(CC)C(=O)Cl` (stereo unspecified), the result was inactive.

For `COc1cc(-c2ccc(N)c(OC)c2)ccc1N`, the result was inactive.

As to `O=P1(NCCCl)OCCCN1CCCl` (stereo unspecified), the result was inactive.

With `O=C(O)C(Br)Br`, the outcome was inactive.

Turning to `Cc1cccc(C)c1NC(=O)CN1CCCC1=O`, the outcome was inactive.

As to `[N-]=[N+]=CC(=O)OC[C@H](N)C(=O)O`, the result was inactive.

Take `OCc1ccco1`: the outcome was inactive.

The target of the next test is Estrogen receptor (Homo sapiens) (UniProt P03372). In words: qHTS assay to identify small molecule antagonists of the estrogen receptor alpha (ER-alpha) signaling pathway using the BG1 cell line in the presence of 0.1 nM 17-beta-estradiol (AID 1259244). Further: nearly all actives have a fitted effect of over 50% in size. Further: potency means the concentration at half of the fitted maximal effect. The note with it: VM7Luc4E2 (BG1) ERE-luciferase, antagonist mode, 0.1 nM E2, 22 h; series mostly up to 92.4 µM. The procedure, abridged: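 After 5 days in hormone-depleted medium (charcoal-stripped serum, no phenol red), VM7Luc4E2 cells were seeded, incubated 24 h, then co-treated with compound and 0.1 nM (final) estradiol for 22 h before luminescence detection.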
Estrogen receptor (Homo sapiens), sequence (P03372 whole entry, looked up): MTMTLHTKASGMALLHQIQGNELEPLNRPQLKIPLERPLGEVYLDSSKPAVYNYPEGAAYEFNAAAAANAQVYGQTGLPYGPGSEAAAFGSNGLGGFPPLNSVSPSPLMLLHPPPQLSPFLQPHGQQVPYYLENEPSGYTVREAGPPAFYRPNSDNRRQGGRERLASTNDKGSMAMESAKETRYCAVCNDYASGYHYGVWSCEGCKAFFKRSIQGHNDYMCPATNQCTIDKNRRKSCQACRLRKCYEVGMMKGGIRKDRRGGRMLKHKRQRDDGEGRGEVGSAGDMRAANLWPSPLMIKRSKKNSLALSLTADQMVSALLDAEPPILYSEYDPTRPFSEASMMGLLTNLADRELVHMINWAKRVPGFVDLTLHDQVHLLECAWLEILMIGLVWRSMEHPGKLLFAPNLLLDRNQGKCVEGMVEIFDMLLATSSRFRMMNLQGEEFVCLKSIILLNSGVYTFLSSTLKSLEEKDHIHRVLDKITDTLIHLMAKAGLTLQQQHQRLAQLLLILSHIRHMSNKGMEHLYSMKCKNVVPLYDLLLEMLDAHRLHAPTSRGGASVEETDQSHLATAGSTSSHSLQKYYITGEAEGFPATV
Turning to `CN(C)CCC#N`, the Potency entry was “inactive”.

In the case of `CCCOC(=O)c1ccccc1C(=O)OCCC`, the Potency result is “inactive”.

Turning to `CNC(=O)Oc1cccc2ccccc12`, the Potency entry was “inactive”.

As for `O=C(O)C1C(C(=O)O)C2(Cl)C(Cl)=C(Cl)C1(Cl)C2(Cl)Cl` (stereo unspecified), the Potency result is “inactive”.

As to `c1ccc2c(c1)CCCC2`, the Potency entry was “inactive”.

`CC(C)(C)C(=O)CCl`: the Potency result is “inactive”.

For the compound `Sc1ccccc1`, the Potency result is “inactive”.

With `CCSC(=O)N1CCCCCC1`, the Potency entry was “inactive”.

For the compound `O=[N+]([O-])c1cc([As](=O)(O)O)ccc1O`, the Potency result is “inactive”.

For the compound `CCOc1ccc(N)cc1`, the Potency result is “inactive”.

Regarding `CCNc1nc(Cl)nc(NC(C)C)n1`, the Potency entry was “inactive”.

Regarding `C=CC#N`, the Potency entry is “inactive”.

In the case of `C=C(C)C(=O)OCC(CC)CCCC` (stereo unspecified), the Potency was 22.1 µM (active) and inactive.

For `Cc1cc(Cl)ccc1OC(C)C(=O)O` (stereo unspecified), the Potency entry is “inactive”.

Consider `CCCCC(CC)C(=O)Cl` (stereo unspecified), for which the Potency entry is “inactive”.

As to `O=C(O)C(Br)Br`, the Potency entry is “inactive”.

On to `Cc1cccc(C)c1NC(=O)CN1CCCC1=O`, for which the Potency result was “inactive”.

`OCc1ccco1`: the Potency entry is “inactive”.

Tested on in another test: not listed separately
The experiment in a line: qHTS assay to identify small molecule phospholipidosis (PLD) inducers (AID 1259344; active means well fitted curve in the direction sought with a large enough effect; an effect the other way counts as inactive or inconclusive). The conditions noted are these: HepG2 phospholipidosis, LipidTOX Red imaging, 24 h; series mostly up to 38.3 µM. The procedure, abridged:
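Phospholipidosis is scored by imaging LipidTOX-stained pits in HepG2 cells exposed to compound for 24 h at 37 C; pit counts and integrated intensities per well and per cell serve as outputs.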
In the case of `CNC(=O)Oc1cccc2ccccc12`, the Potency result was “inactive”.

For the compound `Nc1nc(N)nc(NC2CC2)n1`, the Potency result was “inactive”.

`COP(=S)(OC)SCN1C(=O)c2ccccc2C1=O`: the Potency result was “inactive”.

For `O=[N+]([O-])c1cc([As](=O)(O)O)ccc1O`, the Potency entry is “inactive”.

As to `Nc1ccc(N)cc1`, the Potency entry is “inactive”.

For `O=P1(NCCCl)OCCCN1CCCl` (stereo unspecified), the Potency entry was “inactive”.

As for `Cc1cccc(C)c1NC(=O)CN1CCCC1=O`, the Potency entry is “inactive”.

As to `[N-]=[N+]=CC(=O)OC[C@H](N)C(=O)O`, the Potency entry was “inactive”.

Tested on in another test: not listed separately
The experiment in a line: qHTS assay to identify small molecule HDAC inhibitors (AID 1259364). Further: nearly all actives have a fitted effect of over 45% in size. Further: potency means the concentration at half of the fitted maximal effect. The conditions noted are these: HCT-116 HDAC-Glo I/II luminescence, 2 h; series mostly up to 92.4 µM. In short, it runs like this:
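Homogeneous cell-based luminescent assay of endogenous class I/II HDAC activity; HCT-116 cells, 2 h compound exposure, 30 min HDAC-Glo development at RT.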
For `CN(C)CCC#N`, the Potency entry was “inactive”.

In the case of `CCCOC(=O)c1ccccc1C(=O)OCCC`, the Potency entry was “inactive”.

In the case of `CNC(=O)Oc1cccc2ccccc12`, the Potency result was “inactive”.

As for `O=C(O)C1C(C(=O)O)C2(Cl)C(Cl)=C(Cl)C1(Cl)C2(Cl)Cl` (stereo unspecified), the Potency result was “inactive”.

Consider `c1ccc2c(c1)CCCC2`, for which the Potency result is “inactive”.

Take `O=[N+]([O-])c1ccc(Cl)cc1`: the Potency entry is “inactive”.

`CC(C)(C)C(=O)CCl`: the Potency result was “inactive”.

With `Nc1nc(N)nc(NC2CC2)n1`, the Potency entry is “inactive”.

Take `CN(C)C(=O)C(c1ccccc1)c1ccccc1`: the Potency entry is “inactive”.

In the case of `C/C=C/c1ccc2c(c1)OCO2`, the Potency result is “inactive”.

For the compound `COP(=S)(OC)SCN1C(=O)c2ccccc2C1=O`, the Potency entry is “inactive”.

`CC[N+](=O)[O-]`: the Potency entry was “inactive”.

On to `Sc1ccccc1`, for which the Potency entry was “inactive”.

For `CCSC(=O)N1CCCCCC1`, the Potency result was “inactive”.

Consider `Cl[C@H]1OCCO[C@@H]1Cl`, for which the Potency result is “inactive”.

In the case of `C=CC(=O)OCC(CC)CCCC` (stereo unspecified), the Potency result is “inactive”.

As to `O=[N+]([O-])c1cc([As](=O)(O)O)ccc1O`, the Potency entry is “inactive”.

For the compound `CCOc1ccc(N)cc1`, the Potency result was “inactive”.

As for `Nc1ccc(N)cc1`, the Potency entry is “inactive”.

Turning to `CCNc1nc(Cl)nc(NC(C)C)n1`, the Potency result was “inactive”.

Consider `C=CC#N`, for which the Potency entry is “inactive”.

As to `C=C(C)C(=O)OCC(CC)CCCC` (stereo unspecified), the Potency entry was “inactive”.

Take `Cc1cc(Cl)ccc1OC(C)C(=O)O` (stereo unspecified): the Potency result was “inactive”.

Consider `CCCCC(CC)C(=O)Cl` (stereo unspecified), for which the Potency result was “inactive”.

As for `COc1cc(-c2ccc(N)c(OC)c2)ccc1N`, the Potency entry was “inactive and 27.3 µM (active)”.

Consider `O=P1(NCCCl)OCCCN1CCCl` (stereo unspecified), for which the Potency result is “inactive”.

Turning to `O=C(O)C(Br)Br`, the Potency result is “inactive”.

As for `Cc1cccc(C)c1NC(=O)CN1CCCC1=O`, the Potency entry is “inactive”.

Consider `[N-]=[N+]=CC(=O)OC[C@H](N)C(=O)O`, for which the Potency result was “inactive”.

For `OCc1ccco1`, the Potency entry was “inactive”.

The values are drawn from PubChem BioAssay (Tox21).
